PubChem BioAssay (NCATS)
Results filed as inconclusive are left out. Values without a mark were called inactive. The call rests on the fitted dose curve; in most records, active means well fitted cell-killing curve with a large enough effect; inconclusive means small, poorly fitted or top-dose-only effect, or effect the other way; inactive means flat fitted curve, though single readings scatter.

The compounds below were run on Tov-21-G (assay: Primary qHTS to identify gynecologic anti-cancer compounds using libraries of approved drugs and bioactive compounds (AID 1345084; further: nearly all actives have a fitted effect of over 55% in size)). Details: Gynecologic cancer cell panel viability, ATPlite luminescence, 48 h; series mostly up to 57.5 µM; activity change, negative = cytotoxicity: at the top concentration.
In short: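 Five-point cytotoxicity, 48 h drug exposure at 37 C, 5% CO2, on cells seeded 16 h beforehand. ATP content read by ATPlite luminescence.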
On the % scale 0 is the no-effect control and ±100 the full control effect.

First: Cc1ccccc1-n1nc(-c2c(-c3ccc(F)cc3)nn3c2NC[C@@H](CO)C3)ccc1=O
Second: COC(=O)Cn1nc(-c2cccc(OC)c2)c2ccccc21
The “activity change, negative = cytotoxicity” value of the first is lower: -3.63% for the first, -0.503% for the second.

Going from `C[C@@H]1O[C@@H](OC(=O)Cc2ccccc2)[C@H](O)[C@H](O)[C@H]1O` to `CNc1nc(Cc2ccccc2)nc2c1CCNC[C@@H]2C`, the “activity change, negative = cytotoxicity” value rises from -3.07% to 10.2%.

Compared with `C=C(C(=O)O)C1CC(O)C2(C)CCCC(C)(O)C2C1` (centres undefined), `C=C(C(=O)O)[C@@H]1CC[C@@]2(C)CC[C@@H](O)C(=C)C2C1` (some centres undefined) is lower in “activity change, negative = cytotoxicity” value: 1.44% for the first, 1.4% for the second.

Going from `C=C1CC/C=C(/CO)C(=O)C[C@@H]2[C@@H]1C[C@@]2(C)COC(C)=O` to `CC(C)(CC(=O)N1CCCC1)NCC(=O)N1C[C@@H](F)C[C@H]1C#N`, the “activity change, negative = cytotoxicity” value rises from -1.36% to -0.249%.

First: Oc1ccc(CC2NCCc3cc(O)c(O)cc32)cc1 (centres undefined)
Second: CC(C)=CCc1c(O)cc2oc3cc(C)cc(O)c3c2c1C
The “activity change, negative = cytotoxicity” value of the first is higher: 9.04% for the first, 0.999% for the second.

Going from `CC(O)/C=C/C1(O)C(C)C(O)C(O[C@@H]2O[C@H](CO)[C@@H](O)[C@H](O)[C@H]2O)CC1(C)C` (some centres undefined) to `CC(=O)/C=C/C1(O)C(C)CC(O[C@@H]2O[C@H](CO)[C@@H](O)[C@H](O)[C@H]2O)CC1(C)C` (some centres undefined), the “activity change, negative = cytotoxicity” value falls from 3.73% [at 25.3 µM] to 2.24% [at 25.3 µM].

Going from `CC(C)=CCC[C@](C)(O[C@@H]1O[C@H](CO[C@@H]2O[C@@H](CO)[C@H](O)[C@H]2O)[C@@H](O)[C@H](O)[C@H]1O)[C@H]1CC[C@]2(C)[C@@H]1[C@H](O)C[C@@H]1[C@@]3(C)CC[C@H](O[C@@H]4O[C@H](CO)[C@@H](O)[C@H](O)[C@H]4O[C@@H]4O[C@H](CO)[C@@H](O)[C@H](O)[C@H]4O)C(C)(C)[C@@H]3CC[C@]12C` to `COc1ccc(/C=C/C(=O)O[C@@H]2[C@@H](OC(C)=O)[C@@H](OC(C)=O)[C@H](O[C@H]3[C@@H]4C=CO[C@@H](O[C@@H]5O[C@H](CO)[C@@H](O)[C@H](O)[C@H]5O)[C@@H]4[C@@]4(CO)O[C@@H]34)O[C@H]2C)cc1`, the “activity change, negative = cytotoxicity” value rises from -9.19% [at 25.3 µM] to 9.78% [at 25.3 µM].

First: COc1cc2c(cc1O)CC(O)(CO)C(CO)C2c1ccc(OC2OC(CO)C(O)C(O)C2O)c(OC)c1 (centres undefined)
Second: COc1cc([C@H]2OC[C@](O)(Cc3ccc(O[C@@H]4O[C@H](CO)[C@@H](O)[C@H](O)[C@H]4O)c(OC)c3)[C@@H]2CO)ccc1O
The “activity change, negative = cytotoxicity” value of the first is lower: -1.37% [at 25.3 µM] for the first, 5.67% [at 25.3 µM] for the second.

Going from `COc1cc(O)cc(O[C@@H]2O[C@H](CO)[C@@H](O[C@@H]3OC[C@](O)(CO)[C@H]3O)[C@H](O)[C@H]2O)c1OC` to `COC(=O)c1ccccc1O[C@@H]1O[C@H](CO[C@@H]2OC[C@@H](O)[C@H](O)[C@H]2O)[C@@H](O)[C@H](O)[C@H]1O`, the “activity change, negative = cytotoxicity” value rises from -0.836% [at 25.3 µM] to 4.87% [at 25.3 µM].

`CC(=O)[C@@H]1C[C@H](C(C)(C)O[C@@H]2O[C@H](CO)[C@@H](O)[C@H](O)[C@H]2O)CC[C@@]2(CO)OC(=O)C[C@@H]12` was tested, and the “activity change, negative = cytotoxicity” value was 4.71% [at 25.3 µM].

First: COc1cc(C)c(C(=O)NC2C(C)OC(OC3CCC(C)C4C3C=C(C)C3/C(C)=C\CC/C(C)=C/C5(C)C=C(C(=O)O)C(C)CC56OC(=O)/C(=C(\O)C34C)C6=O)C(O)C2(C)O)c(O)c1 (centres undefined)
Second: C[C@@H]1O[C@@H](OC2C(CO)OC(OCC3OC(OC(=O)[C@]45CCC(C)(C)CC4C4=CCC6[C@@]7(C)CC[C@@H](O)[C@](C)(C(=O)O)C7CC[C@@]6(C)[C@]4(C)CC5)C(O)C(O)C3O)C(O)C2O)[C@H](O)[C@H](O)[C@H]1O (some centres undefined)
The activity change, negative = cytotoxicity of the first is lower: 4.24% [at 11.6 µM] for the first, 6.16% [at 11.6 µM] for the second.

For `C[C@H]1CC[C@@]2(OC1)O[C@H]1CC3C4CC[C@H]5C[C@@H](O[C@@H]6O[C@H](CO)[C@H](O[C@@H]7O[C@H](CO)[C@@H](O)[C@H](O[C@@H]8OC[C@@H](O)[C@H](O)[C@H]8O)[C@H]7O[C@@H]7O[C@H](CO)[C@@H](O)[C@H](O)[C@H]7O)[C@H](O)[C@H]6O)[C@H](O)C[C@]5(C)C4=CC(=O)[C@]3(C)[C@H]1[C@@H]2C` (some centres undefined), the activity change, negative = cytotoxicity was -4.82% [at 11.6 µM].

`CC1(C)C2CCC1(C)C(OC(=O)C(O)(CC(=O)O)CC(=O)O)C2` (centres undefined) was tested, and the “activity change, negative = cytotoxicity” value was -9.89% [at 38.5 µM].

With `CC(C)=CCC[C@](C)(O[C@@H]1O[C@H](CO[C@@H]2O[C@@H](CO)[C@H](O)[C@H]2O[C@@H]2OC[C@@H](O)[C@H](O)[C@H]2O)[C@@H](O)[C@H](O)[C@H]1O)[C@H]1CC[C@]2(C)[C@@H]1[C@H](O)CC1[C@@]3(C)CC[C@H](O[C@@H]4O[C@H](CO)[C@@H](O)[C@H](O)[C@H]4O[C@@H]4O[C@H](CO)[C@@H](O)[C@H](O)[C@H]4O)C(C)(C)C3CC[C@]12C` (some centres undefined) the activity change, negative = cytotoxicity was 0.809% [at 6.55 µM].
